Compounds with a hit are over-represented: about 12% of the library has one in this group of screens.
HP1b binding inh – HP1-beta chromodomain-methylated histone interaction inhibition; 390,000 compounds, 0.56% hits; AID 540317; Potency, µM (titrated, usually from 114 µM), for the others: top-dose activity change, negative = inhibition, actives largely listed as inhibitors; P83916; AlphaScreen HP1-beta / biotin-H3K9me3 peptide binding; also: nearly all actives have a fitted effect of over 70% in size
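Compound inhibition of the preformed complex between 50 nM HP1-beta and 50 nM biotinylated H3K9me3 peptide was read by AlphaScreen. Buffer was PBS pH 7.4 with 0.01% Tween-20. Incubations ran 30 min at room temperature, with 10 ug/mL donor/acceptor beads.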
BAZ2B block – BAZ2B (human) inhibition; Q9UIF8; AlphaScreen BAZ2B-H3K14Ac peptide displacement; Potency, µM (doses to about 114 µM), for the others: top-dose activity change, negative = inhibition, actives largely listed as inhibitors; 360,000 compounds, 4.4% hits; AID 504333; also: % is scaled to controls: 0 for no effect and ±100 for the full control effect; nearly all actives have a fitted effect of over 60% in size
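Complex of BAZ2B and biotin-H3K14Ac (50 nM apiece) forms over 30 min at RT, then faces library compounds up to 110 uM for another 30 min; AlphaScreen beads added, 20 min dark incubation, luminescence read.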
PLK1 PBD inh – PLK1 (human) polo-box domain binding inhibition; AID 720504; Plk1 PBD binding of FITC phosphopeptide, fluorescence polarization; 360,000 compounds, 2.8% hits; P53350; Potency, µM, without a hit: max response, negative = inhibition, hits mostly inhibitors; also: series mostly up to about 57 µM; % is scaled to controls: 0 for no effect and ±100 for the full control effect; nearly all actives have a fitted effect of over 65% in size
G9a inh – G9a (human) methyltransferase inhibition. Q96KQ7. G9a H3K9 monomethylation, AlphaScreen, 2 h. Potency, µM (doses to about 102 µM), for inactives: at the highest dose activity, negative = inhibition, hits mostly inhibitors. 350,000 compounds, 8.8% hits; also: % is scaled to controls: 0 for no effect and ±100 for the full control effect; nearly all actives have a fitted effect of over 75% in size
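Signal arises when biotinylated H3K9 peptide, once monomethylated, bridges streptavidin donor and antibody-captured acceptor beads. Enzyme at 20 nM was preincubated 15 min with test compounds; peptide 500 nM and SAM 20 uM then reacted for 2 h.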
Sfp inh – inhibitors of Bacillus subtilis Sfp phosphopantetheinyl transferase | Q9F4F7 | Biochemical Sfp PPTase activity, qHTS | Potency, µM, inactives show largest response in the series, negative = inhibition, usual class: inhibitors | 310,000 compounds, 3.5% hits | AID 1490;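 also: the enzyme is Sfp with the accession as filed and its product quenches rhodamine fluorescence; 0% = enzyme reaction without inhibitor and -100% = no enzyme wells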
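Buffer: 50 mM Hepes-Na pH 7.6, 10 mM MgCl2, 0.01% Nonidet P-40, 0.01% BSA. Enzyme 15 nM, pre-exposed to compound 15 min; substrates then added and fluorescence change tracked over 30 min.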
JMJD2A Tudor inh – blocks the human JMJD2A Tudor domain | AID 504339 | O75164 | AlphaScreen JMJD2A-Tudor / H3K4me3 peptide binding | 390,000 compounds, 4.4% hits | Potency, µM (doses to about 114 µM), for inactives: at the top dose activity change, negative = inhibition, actives largely listed as inhibitors; also: % is scaled to controls: 0 for no effect and ±100 for the full control effect; nearly all actives have a fitted effect of over 50% in size
* = called active by the depositor; ? = inconclusive; nt = no result shown; [ ] = remark or other dose. Calls follow the shape of the dose curve; as a rule, active = well fitted curve in the direction sought with a large enough effect; inconclusive = small, poorly fitted or top-dose-only effect, or another doubt; inactive = no such curve, though single readings can be large; an effect the other way counts as inactive or inconclusive. Potency is read from the fitted curve at half-maximal effect.

SMILES	HP1b binding inh	BAZ2B block	PLK1 PBD inh	G9a inh	Sfp inh	JMJD2A Tudor inh
CCC1=C/C(=C/c2sc3ccccc3[n+]2CC)CC(C)(C)C1	-1%	45µM*	21µM*	5µM*	35µM*	13µM*
CN(C)CCCN(C(=O)c1ccc(C(=O)c2ccccc2)cc1)c1nc2cc3c(cc2s1)OCO3	?	45µM*	-10%	?	-20%	50µM*
O=C1c2cccnc2C(Nc2ccccc2)N1Cc1ccco1 (stereo not given)	11%	56µM*	-30%	25µM*	50µM*	32µM*
Cc1c[n+]([O-])n(-c2ccc(C(=O)O)cc2)n1	6%	56µM*	-10%	?	4%	?
CCCN(CCC)S(=O)(=O)c1ccc(C(=O)Nc2nnc(CSC)o2)cc1	-9%	?	?	-31%	20%	50µM*
COc1cc(CC(=O)N(C)CC(=O)Nc2ccc(Cl)c(C(F)(F)F)c2)cc(OC)c1OC	20%	3%	3%	-10%	16%	-2%
COc1ccc(NC(=O)Nc2cc(C)cc(C)c2)cn1	35%	-3%	-10%	6%	4%	-12%
COCCNc1nc(-c2c(C)noc2C)nc2ccccc12	nt	nt	nt	-14%[0.501 µM]	1%	nt
CCCC(=O)Nc1c2c(nn1-c1ccc(C)cc1C)CSC2	28%	-5%	-1%	22µM*	?	-19%
Cc1ccccc1CNC(=O)Cn1ncn2nc(-c3cccs3)cc2c1=O	53%	-16%	nt	-12%[59 µM]	nt	5%
COc1ccc(C(=O)NC2CC2)cc1OC1CCN(Cc2ccc(F)c(F)c2)CC1	28%	-15%	-3%	30%	13%	-8%
CCSc1nnc2n(-c3ccc(OC)cc3)c(=O)c3c4c(sc3n12)CCCC4	29%	-3%	1%	-1%[59 µM]	9%	1%
CN1C(=O)NC(c2ccc([N+](=O)[O-])cc2)C2=C1CC(C)(C)CC2=O (stereo not given)	21%	-10%	-1%	10%	6%	-11%
Cc1ccc(Cl)c(OCC(=O)Nc2sc(C)c(C)c2C#N)c1	4%	-3%	-20%	45µM*	-27%	-22%
O=C(NCC1CCCO1)c1ccc2c(c1)N(Cc1ccccc1)C(=O)CS2=O (stereo not given)	-14%	4%	7.5µM*	-5%[59 µM]	4%	?
NCCSC1CC(=O)N(c2ccc(Cl)c(Cl)c2)C1=O (stereo not given)	58%	?	-16%	35µM*	-14%	-10%
CCCCCCN1CC(O)=C(c2ccccc2)C1=N	15%	-4%	0%	8%[59 µM]	-5%	-7%
COc1ccccc1NC(=S)NNC(=O)c1ccncc1	34%	-11%	-19%	?	24%	-20%
CCc1noc(C)c1C(=O)N(CC(C)C)c1c(N)n(Cc2ccccc2)c(=O)[nH]c1=O	20%	-4%	2%	-8%	nt	-11%
CCN(CC)CCCNCC(=O)Nc1ccc(OC)c(Cl)c1	nt	50µM*	nt	8.9µM*	7%	nt
COc1cc(/C=N/N2CCN(C3c4ccccc4-c4ccccc43)CC2)ccc1O	21%	35µM*	-5%	?	10%	56µM*
CCOC(=O)C1CCCN(C2=NC(=O)/C(=C/c3ccc(N(C)C)cc3)S2)C1 (stereo not given)	35%	45µM*	63%	40µM*	-12%	-26%
CC(c1n[nH]c(=S)n1-c1ccc(F)cc1)N1CCCCC1 (stereo not given)	3%	-3%	-16%	35µM*	-2%	?
COc1cc(N/N=C(\C)c2ccc(O)c(C)c2)nc(-c2ccccc2)n1	?	-28%	-6%	?	9%	?
O=C(Nc1cccnc1)c1ccc(NS(=O)(=O)c2cc([N+](=O)[O-])ccc2Cl)cc1	20%	79µM*	-5%	50µM*	-23%	-17%
SMILES	HP1b binding inh	BAZ2B block	PLK1 PBD inh	G9a inh	Sfp inh	JMJD2A Tudor inh
O=[N+]([O-])c1ccc(S(=O)(=O)NN=Cc2ccc(Cl)c(Cl)c2)cc1	-14%	nt	11µM*	nt	nt	?
COCc1nnc(NC(=O)c2cc(C(=O)OC)cc([N+](=O)[O-])c2)s1	23%	1%	-15%	-1%[59 µM]	-14%	9%
CCN(CC(=O)Nc1ccccc1C(F)(F)F)C(=O)C1CC(=O)N(Cc2ccccc2)C1 (stereo not given)	34%	-32%	-6%	-5%	nt	-4%
Cc1cccc(N2C(=O)CC(Sc3ncn[nH]3)C2=O)c1 (stereo not given)	?	-25%	27µM*	7.1µM*	56µM*	?
COc1ccccc1S(=O)Cc1ccc(C(=O)NCCc2ccc(Cl)cc2)o1 (stereo not given)	72%	1%	-20%	40µM*	-7%	-8%
Cc1ccccc1N1C(S)=C(C#N)C(=O)NC12CCCCC2	24%	4%	-5%	35µM*	14µM*	-21%
O=C(Nc1ccc(Cl)cc1C(F)(F)F)c1cc(S(=O)(=O)NCc2ccccc2)ccc1F	45%	4%	nt	10%[59 µM]	nt	2%
O=C(CCN1CCN(c2ccccc2F)CC1)Nc1ccccc1F	14%	2%	-8%	20%	9%	-1%
CC(C)(C)NC(=O)NC(=O)CN1CCN(S(=O)(=O)c2ccc3c(c2)CCCC3)CC1	12%	-17%	0%	45µM*	nt	-20%
COCCCn1c(=N)c(C(=O)NCC2CCCO2)cc2c(=O)n3cc(C)ccc3nc21 (stereo not given)	25%	-3%	nt	0%[59 µM]	nt	-12%
Cc1ccc(NC(=O)CN2C(=O)N/C(=C/c3ccc(C)o3)C2=O)cc1	13%	8%[57.1 µM]	3%	35µM*	10µM*	-29%
CCOc1ccc(C(=O)CSc2nnc(C3CC3)n2C)cc1	1%	6%	-11%	?	?	8%
COC(=O)C1=C(C(=O)OC)SC(=C2C(=S)C(C)(C)N(C(=O)C(C)C)c3ccccc32)S1	7.1µM*	8.9µM*	-12%	1.8µM*	?	11µM*
COc1ccccc1NS(=O)(=O)c1cc(NC(=O)c2cccs2)ccc1N1CCCCC1	-6%	-21%	-7%	-12%[59 µM]	17%	-19%
